Assay outcomes (PubChem)
Autofluor counter = counter-screen for toxin protease inhibitors: compound fluorescence; compound autofluorescence counterscreen, microsphere flow cytometry; stronger effect = higher value; fluorescence intensity (no concentration beside the values); hit rate 3.1% among 360,000; AID 624483; in the data active = fluorescence intensity above about 16000; inconclusive = no clear call, values can overlap the other calls
BoNT A protease = BoNT/A light chain protease inhibitors, primary screen, biochemical, flow cytometry, MLPCN library; Botulinum neurotoxin type A light chain protease (Clostridium botulinum A str. ATCC 3502); multiplex microsphere protease substrate cleavage; inhibition, % at 10 µM; hit rate 0.17% among 360,000
BoNT-F LC inh = BoNT/F light chain protease inhibitors, primary screen, biochemical, flow cytometry, MLPCN library; hit rate 0.22% among 360,000; AID 588497, 2011; Multiplex microsphere protease cleavage assay; inhibition, % at 10 µM; Botulinum neurotoxin type F light chain protease (Clostridium botulinum); in the data active = inhibition above about 35%, passing the limit was not always enough; inconclusive = no clear call, values can overlap the other calls
GDH-TPI inh = GDH-TPI coupling enzyme inhibitors, primary screen, artefact control for M. tuberculosis FBA inhibitor project, biochemical, absorbance, full deck; GDH-TPI coupled enzyme counterscreen, NADH absorbance; hit rate 1.2% among 360,000; inhibition, % at 4.8 µM; in the data active = inhibition above about 30%
Mtb FBA inh = Mtb FBA enzyme inhibitors, primary screen, biochemical, fluorescence, strain H37Rv | Fructose-bisphosphate aldolase (Mycobacterium tuberculosis (strain ATCC 25618 / H37Rv)), … | purified M. tuberculosis FBA, fluorescence read-out | inhibition, % at 1 µM | hit rate 2.3% among 360,000; in the data active = inhibition above about 27%
Target sequence (P9WQA3 whole entry, looked up): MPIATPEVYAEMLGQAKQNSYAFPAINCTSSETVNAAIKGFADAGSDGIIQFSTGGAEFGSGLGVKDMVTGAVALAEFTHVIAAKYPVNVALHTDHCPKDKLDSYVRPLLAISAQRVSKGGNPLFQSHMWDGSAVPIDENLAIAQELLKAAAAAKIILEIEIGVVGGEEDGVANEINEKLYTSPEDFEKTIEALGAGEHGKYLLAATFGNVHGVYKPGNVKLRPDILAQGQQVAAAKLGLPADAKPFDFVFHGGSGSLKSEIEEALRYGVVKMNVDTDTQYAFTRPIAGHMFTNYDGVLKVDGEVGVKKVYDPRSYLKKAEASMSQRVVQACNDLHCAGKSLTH
Anthrax LF inh2 = Bacillus anthracis LF protease inhibitors, primary screen, biochemical, multiplex microsphere, MLPCN library. Lethal factor (Bacillus anthracis), P15917. multiplex microsphere protease cleavage assay. inhibition, % at 10 µM. hit rate 0.12% among 360,000. AID 588501, 2011
Large screens that a line does not name were inactive. In the library only some 6.7% were active in any assay of this set; here they are far more common. Rule as the data show it, unless noted: active = inhibition above about 30%; inconclusive = no clear call, values can overlap the other calls; inactive = below that.

CCCCCN1C/C=C\C(c2ccc(OC)cc2)N(Cc2ccc(F)cc2)C(=O)C1 (stereo unspecified)	none
Cn1c(=O)[nH]c2cc3ccccc3cc21	Autofluor counter 19393, BoNT A protease inconclusive
CCOC(=O)c1ccc[n+](CC(=O)c2ccccc2)c1	none
Cc1c(C(=O)OC(C)C)nnn1-c1nonc1N	none
CN(C)c1nc(C(F)(F)F)cc(=O)[nH]1	none
Cc1ccc(C(=O)N/C(=C\c2cn(S(=O)(=O)N(C)C)c3ccccc23)C(=O)NCCCn2ccnc2)cc1	none
CC(=O)NC1=NN(C(C)=O)C(C)(c2ccc3ccccc3c2)S1 (stereo unspecified)	none
Cc1ccc(NC(=O)N(Cc2cccnc2)Cc2ccco2)cc1C	Autofluor counter 23168
COc1ccc(C(=O)NCCCNC(=O)c2cc3ccccc3[nH]2)cc1OC	none
CCCCn1c(O)c(C(CC)=Nc2ccc(OCC)cc2)c(=O)[nH]c1=O	Autofluor counter 16712
CCOC(=O)C1=NN(c2cccc(Cl)c2)C2=NC(C)=C(C(=O)OC)C(c3cccs3)N12 (stereo unspecified)	none
COc1ccc(CNC(=O)COc2cccnc2[N+](=O)[O-])cc1OC	none
C=CCN1C(=O)C(CC(=O)Nc2ccc(OC)cc2)N(Cc2ccco2)C1=S (stereo unspecified)	Autofluor counter 22980, BoNT A protease inconclusive
N#CCC1c2ccccc2CCN1C(=O)Nc1ccc(C(F)(F)F)cc1 (stereo unspecified)	Autofluor counter 16726
Cc1ccc(S(=O)(=O)N[C@@H](CC(C)C)C(=O)NCc2ccco2)cc1	Autofluor counter 23101, BoNT A protease inconclusive
CCN(C(=O)COC(=O)c1ccco1)c1c(N)n(Cc2ccccc2)c(=O)[nH]c1=O	none
COc1cc2c(cc1OC)CN(C(=O)C1(c3ccccc3)CC1)CC2	Autofluor counter 19639, BoNT A protease inconclusive
Cc1cccc(-c2nc(=S)c3c(n2Cc2ccco2)CCCC3)c1	Autofluor counter 22703
CNCc1sccc1C	Mtb FBA inh 33.9
O=C(NC1(C(F)(F)F)NC(=O)N(c2ccccc2F)C1=O)c1ccncc1 (stereo unspecified)	none
CCOc1ccc(-n2nc3ccc(NC(=O)CC)cc3n2)cc1	Mtb FBA inh active
CCCCS(=O)(=O)/C=C/[C@H]1[C@H](S(=O)(=O)CCCC)[C@H]2C=C[C@@H]1C2	none
CC(=O)c1ccc(OCc2cn(CC(=O)c3ccc(O)cc3)nn2)c(C)c1	none
O=C(O)c1cc(OCc2ccccc2)cc(OCc2ccccc2)c1	none
Cc1ccc(NC(=O)c2ccc3c(c2)N(CC(=O)N2CCCCC2)C(=O)C(C)(C)O3)cc1	Autofluor counter 23135
COc1ccc(NC(=O)c2nn(C34CC5CC(CC(C5)C3)C4)cc2[N+](=O)[O-])cc1	none
COCCn1nnnc1C(c1cc2ccc(OC)cc2[nH]c1=O)N1CCN(C2CCCCC2)CC1 (stereo unspecified)	none
FC(F)(F)c1ccccc1Cc1c(C2CCCCC2)nc2ccc(Cl)cn12	none (no result: GDH-TPI inh)
OCCNc1ncnc2c1sc1nc(N3CCOCC3)c3c(c12)CCC3	none
COCCNC(=O)c1ccc(CN2CCc3ccccc3C2)cc1	none
CN1CCN(NC(=O)c2c(-c3ccccc3)sc3ccccc23)CC1	none
C=CCn1c(CCNC(=O)c2cccs2)nnc1SCC(=O)Nc1cccc(C(C)=O)c1	none
O=C(CCC(=O)NC1CCN(Cc2ccccc2)CC1)NCc1ccco1	Autofluor counter 23478, BoNT A protease inconclusive
O=C(Nc1cccc2ccccc12)N1CCCN(c2c(Cl)cncc2Cl)CC1	BoNT-F LC inh inconclusive
COc1ccc(C#Cc2c(-c3ccccc3)n(-c3ccccc3)c3ccc(CO)cc23)cc1	GDH-TPI inh 32.6, Mtb FBA inh 113.1
CCCCC(CC)COCCCN=Cc1c(O)[nH]c(=S)[nH]c1=O (stereo unspecified)	GDH-TPI inh 39.1
COC(=O)c1sccc1NC(=O)c1ccc(C)cc1	none
CCN(CC)S(=O)(=O)c1cccc(-c2cn3cccnc3n2)c1	Mtb FBA inh 181
O=C(O)c1ccc(N=Nc2c(O)[nH]c3ccccc23)cc1	GDH-TPI inh 35
CCOC(=O)c1cc(-c2cccs2)nc2c1c(C)nn2-c1ccccn1	GDH-TPI inh 36.6
Cc1ccc(C2/C(=C(\O)c3c(C)nc4ccccn34)C(=O)C(=O)N2CCN(C)C)o1 (stereo unspecified)	none
Cc1ccc(Sc2cnccc2C#N)cc1	none
CN(C)c1ccc(/C=N\Nc2nc(-c3ccccc3)cc(=O)[nH]2)cc1	none
CC(=O)Nc1ccc(NC(=O)c2ccco2)cc1	Autofluor counter 22348
COc1ccc(Oc2ccc(N/C=C3\CCCC3=O)cc2)cc1	GDH-TPI inh 40
COc1ccccc1N1CCN(CC(O)COc2c(OC)cccc2OC)CC1 (stereo unspecified)	Autofluor counter 19582
Clc1ccc(-c2c[nH]c3ccccc23)nn1	none
Nc1nonc1-n1nnc(C(=O)N/N=C/c2ccccc2)c1CSc1ccc(Cl)cc1	none
N#Cc1nc(-c2ccccc2F)oc1NC1CCCCC1	Mtb FBA inh 175
CC1CCCN(C(=O)CSc2cnc3ccccc3n2)C1 (stereo unspecified)	Autofluor counter 19588
CCN(CC)CCN1C(=O)c2ccccc2NC1c1ccc(N(C)C)cc1 (stereo unspecified)	none
O=C(COc1ccccc1)NC1CCN(Cc2ccccc2)CC1	Autofluor counter 17241, BoNT A protease inconclusive
C=CCn1c(=O)/c(=C/c2cc(OC)c(OC)c(OC)c2)s/c1=C(/C#N)c1nc2ccccc2n1C	BoNT A protease 112.3, BoNT-F LC inh 58.3, Anthrax LF inh2 60.9
COc1cc(C(=O)N2CC(C)OC(C)C2)c([N+](=O)[O-])cc1OC (stereo unspecified)	Autofluor counter 18981
CCOc1ccc(-c2nnn(CCC(=O)O)n2)cc1OC	Autofluor counter 21762
CCCNC(=O)CNC(=S)N(Cc1cc(OC)c(OC)c(OC)c1)C1CCCC1	none
CC(=O)N(C)c1ccc(NS(=O)(=O)Cc2ccccc2)cc1	Autofluor counter 22151, BoNT A protease inconclusive
COC(=O)c1csc(-c2ccc(CO)o2)n1	none (no result: GDH-TPI inh)
CCOc1nc(C)ccc1-c1noc(-c2ccco2)n1	Autofluor counter 20107
CC1CCCCN1S(=O)(=O)c1ccc(NC(=O)c2ccco2)cc1 (stereo unspecified)	Autofluor counter 20490, BoNT A protease inconclusive
C=CCNc1nc(NCCCN2CCCC2=O)c2sc(-c3ccccc3)cc2n1	none
CC(C)(C)c1ccc(C2(C)NC(=O)N(CC(=O)c3ccc[nH]3)C2=O)cc1 (stereo unspecified)	none
CN(c1ccccc1)c1ccc(/C=C(/CCC(=O)O)c2nc3ccccc3s2)cc1[N+](=O)[O-]	GDH-TPI inh 32
